Drawing on PubChem BioAssay (NCI), this text covers growth inhibition for seven compounds.

Where “and” joins values, the source holds several entries; their conditions need not be identical. Equal entries are not always repeated. This is part of a sample that, as a whole, favours compounds with a hit. Of some 79,000 tested, about 15% had one in any assay. The source holds several records for some structures; these can differ, active in one and inactive in another. Calls of active or inactive are those of the source. No stated cut-off is given here; in the data, active means growth inhibition above about 70%; inactive means the rest.

Experiment [1] is described as follows: NCI Yeast Anticancer Drug Screen. Data for the rad50 strain (AID 155).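 Further: 0% = growth of vehicle-only cultures of the same strain.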 The conditions noted are these: S. cerevisiae rad50 strain growth inhibition, stronger effect = higher value. The method in brief:
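Vehicle-treated cultures provide the reference for the growth inhibition reported for compound-exposed, repair-deficient yeast.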

Experiment [2] is described as follows: NCI Yeast Anticancer Drug Screen. Data for the mec2-1 strain (AID 157). The conditions noted are these: S. cerevisiae mec2-1 strain, stronger effect = higher value. The method in brief: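 Vehicle-treated cultures served as reference for growth inhibition of compound-exposed mec2-1 yeast.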
Experiment [3] can be described thus: NCI Yeast Anticancer Drug Screen. Data for the sgs1 mgt1 strain (AID 161).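 Further: 0% = growth of cultures given vehicle only.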 The conditions noted are these: S. cerevisiae sgs1 mgt1 strain, stronger effect = higher value. The method in brief: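 Read-out: growth inhibition vs vehicle controls. Cells: mutant yeast strain deficient in DNA damage repair.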
Experiment [4] can be described thus: NCI Yeast Anticancer Drug Screen. Data for the cln2 rad14 strain (AID 165).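 Further: 0% = growth equal to vehicle treated cultures.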 The note with it: S. cerevisiae cln2 rad14 strain, stronger effect = higher value. A digest of the protocol: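 Each compound was tested on cln2 rad14 yeast. Inhibition of growth was calculated against vehicle-exposed controls.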
The nature of experiment [5]: NCI Yeast Anticancer Drug Screen. Data for the bub3 strain (AID 167). The note with it: S. cerevisiae bub3 mutant strain, stronger effect = higher value. A digest of the protocol:
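Mutant yeast screening strain plus compound; vehicle-treated cultures serve as the 0% inhibition reference.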

Experiment [6] can be described thus: NCI Yeast Anticancer Drug Screen. Data for the mlh1 rad18 strain (AID 175). The conditions noted are these: S. cerevisiae mlh1 rad18 strain growth inhibition, stronger effect = higher value. A digest of the protocol: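 Vehicle-treated cultures served as the reference for growth inhibition in a yeast strain carrying DNA damage repair alterations exposed to each compound.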

Setting [7] is: at 5.0 µM (retest, dose inferred, filed as 0.5).
[8] abbreviates: at 50.0 µM (retest, dose inferred, filed as 5.0).

For `O=C(OCC(OC(=O)c1ccccc1)C(OC(=O)c1ccccc1)C(OC(=O)c1ccccc1)C(OC(=O)c1ccccc1)c1nn[nH]n1)c1ccccc1` (stereo unspecified), the growth inhibition is 61% (inactive) and 23% (inactive) in experiment [1] (setting [7]); 72% (active) and 81% (active) in experiment [1] (setting [8]); 93.1% (active) and 90.7% (active) in experiment [1] (at 50.0 µM); 52% (inactive) and 41% (inactive) in experiment [2] (setting [7]); 72% (active) and 77% (active) in experiment [2] (setting [8]); 87.5% (active) and 89% (active) in experiment [2] (at 50.0 µM). For the same compound, the growth inhibition in experiment [3] (setting [7]) is 54% (inactive) and 18% (inactive); in experiment [3] (setting [8]), 72% (active) and 75% (active); in experiment [3] (at 50.0 µM) it was 93.3% (active) and 91.6% (active); in experiment [4] (setting [7]) it was 54% (inactive) and 40% (inactive); in experiment [4] (setting [8]), 75% (active) and 82% (active); in experiment [4] (at 50.0 µM), 90.2% (active) and 90.3% (active). For the same compound, the growth inhibition in experiment [5] (setting [7]) is 75% (active) and 16% (inactive); in experiment [5] (setting [8]), 88% (active) and 74% (active); in experiment [5] (at 50.0 µM), 78.6% (active) and 82.8% (active); in experiment [6] (setting [7]) it was 60% (inactive) and 26% (inactive); in experiment [6] (setting [8]), 74% (active) and 81% (active); in experiment [6] (at 50.0 µM), 89.2% (active) and 90% (active).
For the compound `CCc1cc2c(cc1C(C)=O)C(C)(C)CCC2`, the growth inhibition in experiment [1] (setting [7]) is 6% (inactive); in experiment [1] (setting [8]), 95% (active); in experiment [1] (at 50.0 µM) it was 98.5% (active); in experiment [2] (setting [7]), 2% (inactive); in experiment [2] (setting [8]) it was 97% (active); in experiment [2] (at 50.0 µM), 98.7% (active). For the same compound, the growth inhibition is 14% (inactive) in experiment [3] (setting [7]); 98% (active) in experiment [3] (setting [8]); 98.5% (active) in experiment [3] (at 50.0 µM); 11% (inactive) in experiment [4] (setting [7]); 97% (active) in experiment [4] (setting [8]); 93% (active) in experiment [4] (at 50.0 µM). Moreover, the growth inhibition in experiment [5] (setting [7]) was -3% (inactive); in experiment [5] (setting [8]) it was 96% (active); in experiment [5] (at 50.0 µM) it was 98.7% (active); in experiment [6] (setting [7]), 9% (inactive); in experiment [6] (setting [8]), 98% (active); in experiment [6] (at 50.0 µM), 98.7% (active).
Regarding `Nc1cc2ccc(O)cc2c2ccccc12`, the growth inhibition in experiment [1] (setting [7]) was 0% (inactive); in experiment [1] (setting [8]) it was 81% (active); in experiment [1] (at 50.0 µM), 94.8% (active); in experiment [2] (setting [7]), 4% (inactive); in experiment [2] (setting [8]), 51% (inactive); in experiment [2] (at 50.0 µM) it was 86.2% (active). For the same compound, the growth inhibition in experiment [3] (setting [7]) was -1% (inactive); in experiment [3] (setting [8]), 54% (inactive); in experiment [3] (at 50.0 µM), 91% (active); in experiment [4] (setting [7]) it was 1% (inactive); in experiment [4] (setting [8]), 34% (inactive); in experiment [4] (at 50.0 µM) it was 67.5% (inactive). For the same compound, the growth inhibition was 2% (inactive) in experiment [5] (setting [7]); 89% (active) in experiment [5] (setting [8]); 93.4% (active) in experiment [5] (at 50.0 µM); -1% (inactive) in experiment [6] (setting [7]); 82% (active) in experiment [6] (setting [8]); 94.7% (active) in experiment [6] (at 50.0 µM).
For the compound `N=C1N(c2ccccc2)C(=S)C(=Nc2ccccc2)N1c1ccccc1`, the growth inhibition in experiment [1] (setting [7]) is 16% (inactive); in experiment [1] (setting [8]) it was 99% (active); in experiment [1] (at 50.0 µM), 88.5% (active); in experiment [2] (setting [7]), -4% (inactive); in experiment [2] (setting [8]), 99% (active); in experiment [2] (at 50.0 µM), 90.8% (active). Moreover, the growth inhibition was 8% (inactive) in experiment [3] (setting [7]); 99% (active) in experiment [3] (setting [8]); 84% (active) in experiment [3] (at 50.0 µM); 9% (inactive) in experiment [4] (setting [7]); 99% (active) in experiment [4] (setting [8]); 82% (active) in experiment [4] (at 50.0 µM). Also, the growth inhibition in experiment [5] (setting [7]) was -33% (inactive); in experiment [5] (setting [8]) it was 99% (active); in experiment [5] (at 50.0 µM), 84.2% (active); in experiment [6] (setting [7]) it was -6% (inactive); in experiment [6] (setting [8]) it was 99% (active); in experiment [6] (at 50.0 µM), 87.2% (active).
Consider `CCCCCCC(C)CC(CCCCCC)NCCOC(=O)c1ccc([N+](=O)[O-])cc1` (stereo unspecified), for which the growth inhibition in experiment [1] (setting [7]) was 34% (inactive) and 18% (inactive); in experiment [1] (setting [8]), 98% (active) and 97% (active); in experiment [1] (at 50.0 µM), 98.8% (active) and 99.2% (active); in experiment [2] (setting [7]), 40% (inactive) and 22% (inactive); in experiment [2] (setting [8]) it was 99% (active); in experiment [2] (at 50.0 µM) it was 99.3% (active) and 99.5% (active). For the same compound, the growth inhibition was 80% (active) and 42% (inactive) in experiment [3] (setting [7]); 99% (active) in experiment [3] (setting [8]); 99.2% (active) and 99.5% (active) in experiment [3] (at 50.0 µM); 14% (inactive) and 2% (inactive) in experiment [4] (setting [7]); 98% (active) in experiment [4] (setting [8]); 98.5% (active) and 99.1% (active) in experiment [4] (at 50.0 µM). For the same compound, the growth inhibition in experiment [5] (setting [7]) is 19% (inactive) and 6% (inactive); in experiment [5] (setting [8]), 99% (active) and 98% (active); in experiment [5] (at 50.0 µM), 98.7% (active) and 99.3% (active); in experiment [6] (setting [7]), 72% (active) and 68% (inactive); in experiment [6] (setting [8]), 99% (active) and 98% (active); in experiment [6] (at 50.0 µM), 99% (active) and 99.5% (active).
Consider `CC(c1ccccc1)c1ccc(O)cc1` (stereo unspecified), for which the growth inhibition is 0% (inactive) in experiment [1] (setting [7]); 73% (active) in experiment [1] (setting [8]); 46.9% (inactive) and 86.5% (active) in experiment [1] (at 50.0 µM); -3% (inactive) in experiment [2] (setting [7]); 57% (inactive) in experiment [2] (setting [8]); 33.2% (inactive) and 81% (active) in experiment [2] (at 50.0 µM). The growth inhibition in experiment [3] (setting [7]) was -1% (inactive); in experiment [3] (setting [8]) it was 49% (inactive); in experiment [3] (at 50.0 µM), 6.55% (inactive) and 85.7% (active); in experiment [4] (setting [7]), 0% (inactive); in experiment [4] (setting [8]), 56% (inactive); in experiment [4] (at 50.0 µM), 24.6% (inactive) and 65.2% (inactive). The growth inhibition in experiment [5] (setting [7]) was -9% (inactive); in experiment [5] (setting [8]) it was 51% (inactive); in experiment [5] (at 50.0 µM) it was 40.4% (inactive) and 66.4% (inactive); in experiment [6] (setting [7]), 0% (inactive); in experiment [6] (setting [8]), 90% (active); in experiment [6] (at 50.0 µM), 53.2% (inactive) and 92.3% (active).
For `NC(CC(=O)O)C(=O)O` (stereo unspecified), the growth inhibition in experiment [1] (setting [7]) is -2% (inactive); in experiment [1] (setting [8]) it was 2% (inactive); in experiment [1] (at 50.0 µM), -21.4% (inactive) and 99.3% (active) and 3.3% (inactive); in experiment [2] (setting [7]) it was -10% (inactive); in experiment [2] (setting [8]), -3% (inactive); in experiment [2] (at 50.0 µM) it was -7.85% (inactive) and 99.6% (active) and 9.7% (inactive). Moreover, the growth inhibition in experiment [3] (setting [7]) is -3% (inactive); in experiment [3] (setting [8]), 0% (inactive); in experiment [3] (at 50.0 µM) it was -30.9% (inactive) and 98% (active) and -5.9% (inactive); in experiment [4] (setting [7]), 4% (inactive); in experiment [4] (setting [8]), -7% (inactive); in experiment [4] (at 50.0 µM) it was -7.75% (inactive) and 99.3% (active) and 16.6% (inactive). The growth inhibition in experiment [5] (setting [7]) is 5% (inactive); in experiment [5] (setting [8]), 0% (inactive); in experiment [5] (at 50.0 µM) it was -10.1% (inactive) and 99.6% (active) and -3.75% (inactive); in experiment [6] (setting [7]), -3% (inactive); in experiment [6] (setting [8]) it was 4% (inactive); in experiment [6] (at 50.0 µM), -14.1% (inactive) and 99.5% (active) and 21.2% (inactive).
